# In PubChem BioAssay (Tox21):
# Records with an inconclusive call do not appear. Entries that show only a call come without a potency. Activity calls are given as the source filed them. Unless noted, calls come from the whole dose curve; as a rule, active = well fitted curve in the direction sought with a large enough effect in the repeat runs; inconclusive = weak or mixed curves; inactive = no such curve, though single readings can be large; an effect the other way counts as inactive or inconclusive.
# How the values were obtained:
# [1] = qHTS assay to identify aromatase inhibitors - cell viability counter screen (AID 743084);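 note: cells stimulated with testosterone during compound exposure; nearly all actives have a fitted effect of over 55% in size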; note: potency is the fitted concentration of half-maximal effect
# [2] = target: Aryl hydrocarbon receptor (Homo sapiens) (UniProt P35869); assay: qHTS assay to identify small molecule that activate the aryl hydrocarbon receptor (AhR) signaling pathway (AID 743085); note: nearly all actives have a fitted effect of over 15% in size; note: potency is the fitted concentration of half-maximal effect;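 for activation: HG2L7.5c1 human HepG2 liver cells with stably integrated DRE-driven firefly reporter; series mostly up to about 70 µM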
# Summary of the method: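 Compounds were tested in HepG2 hepatocellular carcinoma cells harbouring a stably integrated luciferase gene under control of 20 DREs. Increased reporter signal after 24 h treatment at 37C was taken as AhR activation.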
# [3] = qHTS assay to identify small molecule that activate the aryl hydrocarbon receptor (AhR) signaling pathway - cell viability counter screen (AID 743086); note: nearly all actives have a fitted effect of over 45% in size; note: potency is the fitted concentration of half-maximal effect
# Summary of the method: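 HepG2-AhR-luc (HG2L7.5c1) cells, 4000/well, were preincubated 5 h at 37C, exposed to compound in qHTS format for 24 hr at 37C, then given CellTiter-Fluor for 30 min; viability was read as fluorescence in the reporter wells.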
# [4] = qHTS assay to identify small molecule antagonists of the peroxisome proliferator-activated receptor gamma (PPARg) signaling pathway - cell viability counter screen (AID 743194); conditions: Potency: co-treated with 50 nM rosiglitazone; note: nearly all actives have a fitted effect of over 55% in size
# Summary of the method: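 PPARg-UAS-bla HEK293H cells were plated, rested 5 h at 37 C, then treated with compounds plus rosiglitazone (50 nM final) for 17 h at 37 C; viability was then read by CellTiter-Glo luminescence after 30 min at room temperature.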
# [5] = qHTS assay for small molecule agonists of the antioxidant response element (ARE) signaling pathway - cell viability counter screen (AID 743203; calls by dose curve; note: nearly all actives have a fitted effect of over 55% in size)
# Summary of the method: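 Following 16 hrs of compound treatment at 37C, HepG2 cells with an ARE-controlled beta-lactamase gene were lysed with CellTiter-Glo. Luminescence was read after 30 min at room temperature.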
# [6] = qHTS assay for small molecule activators of the heat shock response signaling pathway - cell viability counter screen (AID 743209); note: nearly all actives have a fitted effect of over 50% in size
# Summary of the method: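 Readout: CellTiter-Glo luminescence, 30 min at room temperature. System: HSE-bla HeLa cells, 1500/well, plated overnight. Treatment: compounds in DMSO, 5 h at 37 C.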
# [7] = qHTS assay for small molecule activators of the heat shock response signaling pathway (AID 743210; active = well fitted activation curve with a large enough effect in the signal ratio in the repeat runs, with a control signal flat, not every such curve was filed as active; the % refers to the signal ratio; note: series mostly up to about 63 µM)
# Summary of the method: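 HSE-bla HeLa cells (beta-lactamase reporter under heat shock response elements) were exposed to compounds for 5 h at 37 C, then loaded with LiveBLAzer B/G FRET substrate for 2.5 h at room temperature before fluorescence reading.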
# [8] = qHTS assay to identify small molecule agonists of the peroxisome proliferator-activated receptor delta (PPARd) signaling pathway - cell viability counter screen (AID 743211); note: nearly all actives have a fitted effect of over 55% in size
# Summary of the method: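 Counter screen for cytotoxicity run in parallel with the PPARd reporter screen. Beta-lactamase reporter HEK293H cells exposed to compounds 17 h; ATP-based CellTiter-Glo luminescence quantified viability.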
# [9] = target: Peroxisome proliferator-activated receptor delta (Homo sapiens) (UniProt Q03181); assay: qHTS assay to identify small molecule agonists of the peroxisome proliferator-activated receptor delta (PPARd) signaling pathway (AID 743212; calls by dose curve)
# Summary of the method: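 GeneBLAzer PPARd UAS-bla HEK293H cells (beta-lactamase reporter under UAS control), plated and rested 5 h at 37 C, then exposed to compounds in DMSO at 37 C; LiveBLAzer B/G FRET substrate added, 2 h room temperature, fluorescence read.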
# [10] = qHTS assay to identify small molecule antagonists of the peroxisome proliferator-activated receptor delta (PPARd) signaling pathway - cell viability counter screen (AID 743213); note: nearly all actives have a fitted effect of over 50% in size
# Summary of the method: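 Agonist-stimulated (L165041, 300 nM final) HEK293H PPARd UAS-bla cells are exposed to compounds for 17 h at 37 C, and ATP-based luminescence (CellTiter-Glo) from the same wells reports cytotoxicity.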
# [11] = qHTS assay to identify small molecule agonists of the farnesoid-X-receptor (FXR) signaling pathway - cell viability counter screen (AID 743218); note: nearly all actives have a fitted effect of over 45% in size
# Summary of the method: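 Parallel cytotoxicity test: compound-treated (16 h, 37 C) HEK 293T FXR-bla reporter cells were lysed with CellTiter-Glo and luminescence recorded.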
# [12] = qHTS assay to identify small molecule antagonists of the farnesoid-X-receptor (FXR) signaling pathway - cell viability counter screen (AID 743221; active = well fitted cell-killing curve with a large enough effect in the repeat runs, not every such curve was filed as active; note: nearly all actives have a fitted effect of over 50% in size)
# Summary of the method: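 Multiplexed counter screen: viability of FXR-bla HEK 293T cells under agonist stimulation by chenodeoxycholic acid (50 uM, final) and test compound for 16 h at 37 C, measured by CellTiter-Glo luminescence in the reporter wells.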
# [13] = target: Vitamin D3 receptor (Homo sapiens) (UniProt P11473); assay: qHTS assay to identify small molecule agonists of the vitamin D receptor (VDR) signaling pathway (AID 743222; calls by dose curve)
# Summary of the method: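 In VDR-bla cells, compound-induced beta-lactamase expression is quantified by FRET substrate fluorescence. Treatment lasts 16 h at 37C; substrate develops 2 h at room temperature.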
# [14] = target: Peroxisome proliferator-activated receptor gamma (Homo sapiens) (UniProt P37231); assay: qHTS assay to identify small molecule antagonists of the peroxisome proliferator-activated receptor gamma (PPARg) signaling pathway (AID 743191; calls by dose curve; note: series mostly up to about 63 µM; nearly all actives have a fitted effect of over 30% in size)
# Summary of the method: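 GeneBLAzer PPARg UAS-bla HEK293H cells carrying a UAS-driven beta-lactamase reporter were plated at 3000 cells/well, preincubated 5 h at 37C, then given compound for 17 h at 37C; LiveBLAzer B/G FRET substrate was read after 1 h at room temperature.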
# [15] = target: Peroxisome proliferator-activated receptor delta (Homo sapiens) (UniProt Q03181); assay: qHTS assay to identify small molecule antagonists of the peroxisome proliferator-activated receptor delta (PPARd) signaling pathway (AID 743215; active = well fitted inhibition curve with a large enough effect in the signal ratio in the repeat runs, not every such curve was filed as active; the % refers to the signal ratio; note: series mostly up to about 62 µM)
# Summary of the method: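 HEK293H UAS-bla, PPARd; agonist L165041 300 nM final with cpd in DMSO; 37 C 17 h; FRET substrate, RT 2 h; fluorescence intensity.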
# [16] = target: Bile acid receptor (Homo sapiens) (UniProt Q96RI1); assay: qHTS assay to identify small molecule antagonists of the farnesoid-X-receptor (FXR) signaling pathway (AID 743217; active = well fitted inhibition curve with a large enough effect in the signal ratio in the repeat runs, not every such curve was filed as active; the % refers to the signal ratio)
# Summary of the method: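 GeneBLAzer FXR-UAS-bla HEK 293T, CDCA-stimulated (50 uM final). Compound treatment 16 h, 37 °C. Detection: beta-lactamase cleavage of B/G FRET substrate, fluorescence.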
# [17] = target: Vitamin D3 receptor (Homo sapiens) (UniProt P11473); assay: qHTS assay to identify small molecule antagonists of the vitamin D receptor (VDR) signaling pathway (AID 743223; active = well fitted inhibition curve with a large enough effect in the signal ratio in the repeat runs, not every such curve was filed as active; the % refers to the signal ratio)
# Summary of the method: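 Cells carrying a VDR-driven beta-lactamase reporter (VDR-bla) were co-treated with compound and 3 nM final 1alpha,25-dihydroxyvitamin D3 for 16 h at 37C; reporter activity was measured as FRET substrate fluorescence after 2 h at room temperature.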
# [18] = target: Bile acid receptor (Homo sapiens) (UniProt Q96RI1); assay: qHTS assay to identify small molecule agonists of the farnesoid-X-receptor (FXR) signaling pathway (AID 743220; active = well fitted activation curve with a large enough effect in the signal ratio in the repeat runs, not every such curve was filed as active; the % refers to the signal ratio)
# Summary of the method: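 Beta-lactamase reporter under UAS control in GeneBLAzer FXR HEK 293T cells (5000/well) measured with LiveBLAzer FRET substrate after 2 h at room temperature. Compound exposure lasted 16 h at 37C.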
# [19] = qHTS assay for small molecule agonists of the antioxidant response element (ARE) signaling pathway (AID 743202; active = well fitted activation curve with a large enough effect in the signal ratio in the repeat runs, not every such curve was filed as active; the % refers to the signal ratio; note: potency is the fitted concentration of half-maximal effect)
# Summary of the method: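 Read-out: LiveBLAzer B/G FRET substrate fluorescence after 2 h at room temperature, following 16 h compound treatment at 37 C of HepG2 cells carrying an ARE-driven beta-lactamase reporter.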
# [20] = target: Peroxisome proliferator-activated receptor gamma (Homo sapiens) (UniProt P37231); assay: qHTS assay to identify small molecule agonists of the peroxisome proliferator-activated receptor gamma (PPARg) signaling pathway (AID 743094; active = well fitted activation curve with a large enough effect in the signal ratio in the repeat runs, not every such curve was filed as active; the % refers to the signal ratio)
# Summary of the method: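 Compounds dissolved in DMSO were added to PPARg UAS-bla HEK293H cells for 17 h at 37C, and reporter expression was quantified by fluorescence intensity after 1 h with LiveBLAzer B/G FRET substrate.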
# Chain of Peroxisome proliferator-activated receptor gamma (Homo sapiens) (P37231 whole entry, looked up): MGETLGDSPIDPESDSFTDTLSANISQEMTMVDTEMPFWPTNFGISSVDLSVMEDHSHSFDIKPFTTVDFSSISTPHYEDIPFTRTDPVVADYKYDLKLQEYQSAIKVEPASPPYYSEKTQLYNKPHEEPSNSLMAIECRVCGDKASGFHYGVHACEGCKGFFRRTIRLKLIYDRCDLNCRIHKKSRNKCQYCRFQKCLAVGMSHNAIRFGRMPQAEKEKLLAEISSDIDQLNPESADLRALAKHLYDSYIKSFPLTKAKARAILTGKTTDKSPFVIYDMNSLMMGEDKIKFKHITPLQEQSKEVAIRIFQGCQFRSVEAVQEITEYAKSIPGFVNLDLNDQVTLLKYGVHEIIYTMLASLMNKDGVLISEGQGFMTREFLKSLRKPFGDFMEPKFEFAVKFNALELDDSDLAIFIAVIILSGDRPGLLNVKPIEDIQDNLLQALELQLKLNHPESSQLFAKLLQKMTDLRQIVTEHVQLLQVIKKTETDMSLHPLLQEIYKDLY
# Chain of Bile acid receptor (Homo sapiens) (Q96RI1 whole entry, looked up): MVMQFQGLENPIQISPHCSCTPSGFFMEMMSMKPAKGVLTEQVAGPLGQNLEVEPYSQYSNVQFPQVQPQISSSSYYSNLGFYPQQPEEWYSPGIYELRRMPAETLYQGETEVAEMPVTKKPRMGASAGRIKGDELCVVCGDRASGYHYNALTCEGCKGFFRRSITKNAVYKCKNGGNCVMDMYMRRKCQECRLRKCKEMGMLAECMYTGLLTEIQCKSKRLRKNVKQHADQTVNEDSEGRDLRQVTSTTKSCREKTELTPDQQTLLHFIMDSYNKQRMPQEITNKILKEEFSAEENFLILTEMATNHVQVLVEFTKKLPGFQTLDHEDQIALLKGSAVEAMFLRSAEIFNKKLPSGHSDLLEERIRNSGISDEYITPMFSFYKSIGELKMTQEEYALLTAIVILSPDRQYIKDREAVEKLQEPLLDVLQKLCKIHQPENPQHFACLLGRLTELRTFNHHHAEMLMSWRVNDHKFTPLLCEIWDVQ
# Chain of Vitamin D3 receptor (Homo sapiens) (P11473 whole entry, looked up): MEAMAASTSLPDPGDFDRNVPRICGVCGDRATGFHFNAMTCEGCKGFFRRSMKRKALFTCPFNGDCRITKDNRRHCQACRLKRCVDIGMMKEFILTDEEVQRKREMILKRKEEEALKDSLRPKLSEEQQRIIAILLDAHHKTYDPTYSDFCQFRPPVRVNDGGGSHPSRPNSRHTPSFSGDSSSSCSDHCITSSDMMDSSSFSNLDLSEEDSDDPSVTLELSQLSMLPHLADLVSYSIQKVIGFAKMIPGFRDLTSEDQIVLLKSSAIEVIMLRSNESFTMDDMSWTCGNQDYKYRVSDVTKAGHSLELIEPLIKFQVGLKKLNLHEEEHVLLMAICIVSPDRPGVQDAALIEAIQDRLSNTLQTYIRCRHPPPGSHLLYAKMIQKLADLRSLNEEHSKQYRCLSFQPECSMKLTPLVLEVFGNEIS
# Chain of Aryl hydrocarbon receptor (Homo sapiens) (P35869 whole entry, looked up): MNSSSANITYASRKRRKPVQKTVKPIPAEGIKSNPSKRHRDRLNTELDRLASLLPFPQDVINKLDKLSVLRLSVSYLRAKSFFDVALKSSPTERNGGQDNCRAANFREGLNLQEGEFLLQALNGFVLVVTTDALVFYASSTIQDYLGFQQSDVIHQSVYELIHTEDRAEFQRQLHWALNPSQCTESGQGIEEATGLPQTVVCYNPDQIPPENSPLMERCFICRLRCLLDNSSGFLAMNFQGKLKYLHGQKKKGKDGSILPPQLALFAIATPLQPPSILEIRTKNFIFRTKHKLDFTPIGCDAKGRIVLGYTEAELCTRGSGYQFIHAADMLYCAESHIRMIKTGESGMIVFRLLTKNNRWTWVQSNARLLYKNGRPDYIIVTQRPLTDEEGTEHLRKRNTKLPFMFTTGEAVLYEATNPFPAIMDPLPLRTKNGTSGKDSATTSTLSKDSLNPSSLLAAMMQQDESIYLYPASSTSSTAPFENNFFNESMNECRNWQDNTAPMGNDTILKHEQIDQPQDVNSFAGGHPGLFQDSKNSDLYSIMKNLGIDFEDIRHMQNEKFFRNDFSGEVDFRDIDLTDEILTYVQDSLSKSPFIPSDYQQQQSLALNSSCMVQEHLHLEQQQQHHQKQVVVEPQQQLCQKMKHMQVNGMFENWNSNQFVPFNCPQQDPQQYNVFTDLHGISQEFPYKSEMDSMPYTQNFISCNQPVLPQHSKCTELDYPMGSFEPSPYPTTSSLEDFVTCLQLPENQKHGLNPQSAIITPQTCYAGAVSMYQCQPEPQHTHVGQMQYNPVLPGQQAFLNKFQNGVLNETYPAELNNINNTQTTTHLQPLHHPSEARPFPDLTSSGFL
# Chain of Peroxisome proliferator-activated receptor delta (Homo sapiens) (Q03181 whole entry, looked up): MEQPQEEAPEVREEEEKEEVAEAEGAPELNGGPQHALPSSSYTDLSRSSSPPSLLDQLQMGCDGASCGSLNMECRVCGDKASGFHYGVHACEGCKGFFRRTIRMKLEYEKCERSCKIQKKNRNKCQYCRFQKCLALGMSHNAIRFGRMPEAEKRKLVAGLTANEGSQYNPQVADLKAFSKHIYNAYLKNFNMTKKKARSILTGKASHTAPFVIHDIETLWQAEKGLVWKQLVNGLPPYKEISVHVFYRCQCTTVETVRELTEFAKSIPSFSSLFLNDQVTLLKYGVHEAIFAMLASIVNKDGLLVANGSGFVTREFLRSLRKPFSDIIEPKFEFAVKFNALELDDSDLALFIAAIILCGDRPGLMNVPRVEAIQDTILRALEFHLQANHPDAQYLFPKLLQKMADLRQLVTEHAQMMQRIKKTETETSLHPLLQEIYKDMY
SMILES,Potency [1],Potency [2],Potency [3],Potency [4],Potency [5],Potency [6],outcome [7],Potency [8],outcome [9],Potency [10],Potency [11],Potency [12],outcome [13],Potency [14],Potency [15],Potency [16],outcome [17],outcome [18],Potency [19],Potency [20]
CCC(COC(=O)c1cc(OC)c(OC)c(OC)c1)(c1ccccc1)N(C)C (stereo not given),inactive,inactive,inactive,inactive,inactive,inactive,inactive,inactive,inactive,inactive,inactive,inactive,inactive,,,,,,,
CCC(Br)(CC)C(=O)NC(N)=O,inactive,inactive,inactive,,inactive,inactive,inactive,inactive,inactive,,inactive,inactive,inactive,inactive,inactive,inactive,inactive,,,
C=CCOC(C)=O,inactive,inactive,inactive,inactive,inactive,inactive,inactive,inactive,,,inactive,inactive,inactive,,,inactive,inactive,inactive,,
O=C(NC(=O)c1c(F)cccc1F)Nc1ccc(OC(F)(F)C(F)OC(F)(F)F)c(Cl)c1 (stereo not given),inactive,inactive,inactive,inactive,inactive,inactive,,inactive,,inactive,inactive,,inactive,,inactive,,inactive,,,
CC[C@H]1C[C@H]2[C@@H]3CCC4=CC(=O)CC[C@@H]4[C@H]3CC[C@]2(C)[C@H]1O,inactive,inactive,inactive,inactive,inactive,inactive,inactive,,inactive,inactive,inactive,inactive,,,,,inactive,,,
C#CCOC(C(=O)OCCN(C)C)(c1ccccc1)c1ccccc1,inactive,inactive,inactive,,inactive,inactive,inactive,inactive,inactive,inactive,inactive,inactive,inactive,inactive,inactive,,,,inactive,
O=C1CN=C(c2ccccc2)c2cc(Cl)ccc2N1CC1CC1,inactive,inactive,inactive,,inactive,inactive,,inactive,,,,inactive,inactive,,,,inactive,,32.2 µM (active),
O=C(CBr)OCc1ccccc1,inactive,inactive,inactive,inactive,inactive,inactive,inactive,inactive,inactive,inactive,inactive,inactive,inactive,,inactive,inactive,inactive,inactive,,
CC1C(=O)C[C@]2(C(C)C)C[C@H]12 (stereo not given in full),inactive,inactive,inactive,,inactive,inactive,inactive,inactive,inactive,inactive,inactive,inactive,inactive,inactive,inactive,inactive,inactive,,inactive,
Nc1ccc(N=Nc2ccc(-c3ccc(N=Nc4c(S(=O)(=O)O)cc5cc(S(=O)(=O)O)c(N=Nc6ccccc6)c(O)c5c4N)cc3)cc2)c(N)c1,31.3 µM (active),5.56 µM (active),39.4 µM (active),inactive,inactive,inactive,,inactive,inactive,,,,,,,,inactive,,inactive,
CC(C)(C)C(O)C(Oc1ccc(Cl)cc1)n1cncn1 (stereo not given),inactive,18.6 µM (active),inactive,inactive,,inactive,,,,,,inactive,,,,,,,,
CCCN(CCC)c1c([N+](=O)[O-])cc(S(C)(=O)=O)cc1[N+](=O)[O-],inactive,inactive,inactive,,inactive,inactive,,inactive,inactive,,inactive,inactive,,inactive,inactive,,,,inactive,
CCCCOC(=O)c1ccccc1C(=O)OCc1ccccc1,inactive,inactive,inactive,,inactive,inactive,inactive,inactive,inactive,,,inactive,,,,,,,inactive,
c1ccoc1,inactive,,inactive,inactive,inactive,inactive,inactive,inactive,inactive,,inactive,inactive,inactive,,inactive,inactive,inactive,inactive,inactive,inactive
NNC(=O)c1cccnc1,inactive,,inactive,,inactive,inactive,inactive,inactive,inactive,,,,inactive,inactive,inactive,inactive,inactive,,inactive,inactive
Cc1c(F)c(F)c(COC(=O)C2C(/C=C(\Cl)C(F)(F)F)C2(C)C)c(F)c1F (stereo not given),inactive,,inactive,inactive,inactive,inactive,inactive,inactive,,,inactive,,inactive,inactive,inactive,,inactive,inactive,,inactive
CCCC(=O)Cl,inactive,,inactive,inactive,inactive,inactive,inactive,inactive,inactive,inactive,inactive,inactive,inactive,,inactive,inactive,inactive,inactive,,inactive
